Source: PubChem (National Center for Advancing Translational Sciences (NCATS))
FUS suppressor: suppressors of FUS proteinopathy in yeast. S. cerevisiae FUS-expressing, growth rescue, OD600, 24 h. Potency, µM (titrated, usually from 76.6 µM), most hits filed as activators. 0.24% of 390,000 active;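 also: potency is read from the fitted curve at half-maximal effect; plate controls were DMSO vehicle for no effect and reference control for full effect; nearly all actives have a fitted effect of over 55% in size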
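Galactose (2%) drives FUS expression in yeast precultured in raffinose; seeding density OD 0.005. Test compounds incubated 24hr at 30C and 99% humidity before absorbance at 600 nm was measured.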
Abeta rescue: restores growth of yeast expressing A-beta42 peptide; AID 1347071; 0.063% of 410,000 active; yeast expressing A-beta42, growth rescue, OD600, 48 h; response scale: 0% DMSO, 100% iron-clioquinol control; Potency, µM (doses to about 46.1 µM), hits mostly activators; also: potency is read from the fitted curve at half-maximal effect; nearly all actives have a fitted effect of over 55% in size
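Yeast A-beta toxicity model in growth medium with pinned compounds, 48 h at 30 C; growth read as absorbance at 600 nm. Normalized to FeCl3/clioquinol equimolar mix (positive) and DMSO (negative).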
aSyn yeast inh: alpha-synuclein toxicity inhibition in yeast; Yeast expressing alpha-synuclein, growth rescue, BacTiter-Glo, 24 h; Potency, µM (titrated, usually from 46.1 µM), without a hit: top-dose growth rescue (activation), most hits filed as activators; 0.14% of 370,000 active; AID 652106; also: potency is read from the fitted curve at half-maximal effect; % of control where 0% means no effect; nearly all actives have a fitted effect of over 65% in size
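Readout is rescue of growth in alpha-synuclein-expressing yeast, so inhibitors of toxicity appear as activators. Growth after 24 hr at 30 deg C in galactose medium is quantified by luminescence.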
TDP-43 yeast inh: TDP-43 toxicity inhibition in yeast; 1.8% of 410,000 active; AID 652104; TDP-43 expressing yeast growth rescue, BacTiter-Glo, 24 h; Potency, µM (titrated, usually from 46.1 µM), for inactives: top-dose growth rescue (activation), usual class: activators; also: potency is read from the fitted curve at half-maximal effect; % of control where 0% means no effect; nearly all actives have a fitted effect of over 50% in size
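Yeast expressing TDP-43 (pregrown in raffinose, seeded at OD600=0.02 in galactose medium) exposed to compounds 24 hr at 30 deg C. Growth read by BacTiter-Glo luminescence; rescue of toxicity appears as increased signal.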
PTHR1 agonist: activates the human parathyroid hormone receptor PTHR1. HEK293 GP2 PTHR1 cells, GloSensor cAMP luminescence, 1 h. AID 743266. 0.075% of 410,000 active. Q03431. Potency, µM (series often up to 115 µM), inactives show top-dose activation, actives largely listed as activators; also: potency is read from the fitted curve at half-maximal effect; nearly all actives have a fitted effect of over 55% in size
Target sequence (Q03431 whole entry, looked up): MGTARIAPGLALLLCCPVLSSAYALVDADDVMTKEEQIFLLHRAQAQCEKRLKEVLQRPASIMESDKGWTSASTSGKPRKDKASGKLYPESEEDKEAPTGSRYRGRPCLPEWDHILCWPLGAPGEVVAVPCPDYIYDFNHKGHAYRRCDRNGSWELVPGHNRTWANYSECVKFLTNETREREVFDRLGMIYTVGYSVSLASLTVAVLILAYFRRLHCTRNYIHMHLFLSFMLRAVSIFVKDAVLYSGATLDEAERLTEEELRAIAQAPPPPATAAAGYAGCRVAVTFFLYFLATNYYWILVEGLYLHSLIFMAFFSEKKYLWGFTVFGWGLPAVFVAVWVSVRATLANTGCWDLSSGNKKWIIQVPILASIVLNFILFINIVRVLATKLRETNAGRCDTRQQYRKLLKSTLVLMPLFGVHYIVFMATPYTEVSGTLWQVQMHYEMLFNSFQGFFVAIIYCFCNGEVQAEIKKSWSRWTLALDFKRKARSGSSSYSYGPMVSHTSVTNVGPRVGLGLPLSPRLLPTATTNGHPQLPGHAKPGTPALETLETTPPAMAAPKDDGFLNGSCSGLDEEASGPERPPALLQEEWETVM
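HEK-293-derived GP2 cells expressing PTHR1 and a GloSensor cAMP reporter, 3,000/well, plated overnight, given luciferin plus IBMX (each 0.5 mM as added) for 1 h at 37 °C, then compound for 1 h at 37 °C. Luminescence was read after 15 min at room temperature.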
LDHA block: LDHA (human) enzyme inhibition. P00338. purified LDHA, NADH/diaphorase-resazurin fluorescence; active compounds read low. activity change, % (values are at about 110 or 230 µM). 0.15% of 480,000 active; in the data active = activity change below about -30%; inconclusive = mostly about -25% to -30%;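 also: plate controls were DMSO wells for no effect and wells without enzyme for full effect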
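Human LDH5 at 2 nM final in Tris HCl pH 7.4 with 0.06 mM NADH and 0.2 mM pyruvate, reacted 5 minutes at room temperature. Remaining NADH coupled via diaphorase/resazurin; resorufin fluorescence read at 0 and 20 minutes, normalized to enzyme-free and DMSO wells.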
* marks the source's active call; other numbers are inactive results; i = inactive; ? = inconclusive; / = no result given; [ ] = another dose, or the depositor's remark. Compounds with a hit are over-represented: about 1.9% of the library has one in this group of screens. Unless noted, calls follow the shape of the dose curve; as a rule, active = well fitted curve in the direction sought with a large enough effect; inconclusive = small, poorly fitted or top-dose-only effect, or another doubt; inactive = no such curve, though single readings can be large; an effect the other way counts as inactive or inconclusive.

SMILES	FUS suppressor	Abeta rescue	aSyn yeast inh	TDP-43 yeast inh	PTHR1 agonist	LDHA block
CC(C)C[C@@H](CN1CCC[C@@H]1CN1C(=S)NC[C@@H]1Cc1ccc(O)cc1)N1C[C@H](Cc2ccc(O)cc2)N(CCc2ccccc2)C1=S	35.5µM*	i	-3.7%	-0.9%	29.5%	-10.5
COc1cc(/C=C2/S/C(=N/S(=O)(=O)c3ccccc3)NC2=O)c([N+](=O)[O-])cc1OC	i	i	-7.3%	-8.5%	-1.5%	-5.7
CSc1ccc(CC2C(=O)Nc3ccccc32)cc1 (stereo not given)	i	i	/	12.6µM*	-0.4%	-1.6
O=c1c2cn[nH]c2nc(SCc2cccc(Br)c2)n1-c1ccc(Cl)cc1	35.5µM*	i	/	6.2%	-35.1%	-1.5
COc1ccc2c(c1)OC[C@H]1[C@H]2N2C(=O)c3cc(Cl)ccc3NC(=O)[C@@]2(C)[C@H]1c1ccccc1	i	i	23.0%	4.47µM*	-10.3%	-7.5
Cc1cc(=O)oc2cc(OC(C)C(=O)Nc3ccc(S(=O)(=O)NC(C)C)cc3)ccc12 (stereo not given)	/	/	/	/	/	6.9
CCCC(C)C(=O)Nc1ccc(-c2nc3ccccc3o2)cc1 (stereo not given)	/	/	/	/	/	2.5
Cc1ccc(SCc2nc(-c3ccncc3)no2)cc1	i	i	5.9%	15.8µM*	-26.8%	-3.1
COc1ccc(-c2cnc(C)o2)cc1S(=O)(=O)Nc1ccc(C)c(F)c1	i	i	/	25.9%	-25.1%	6.5
CCCCOC(=O)CNc1nc(-c2ccccc2)c2cc(C)ccc2n1	/	/	/	/	/	-5.7
CC(C)Cc1nc(NCc2cccnc2)c(C#N)c2c1CCCC2	/	/	/	/	/	4.1
O=C(OCC(=O)c1c[nH]c2ccccc12)c1cncc(Br)c1	i	i	-4.8%[1.84 µM]	11.2µM*	-31.3%	-4.7
Cc1ccc(Cc2c(-c3cccc(Cl)c3)nc3ccc(C)cn23)cc1	i	i	6.1%	28.2µM*	i	-3.4
O=S(=O)(/C(=C/c1ccc(C(F)(F)F)cc1)c1nc2ccccc2[nH]1)c1ccccc1	i	i	-7.2%	10µM*	-7.6%	-1.4
CN(C(=O)c1cc2cccc([N+](=O)[O-])c2[nH]1)C1CCCCCC1	/	/	/	/	/	0.0
COCc1cccc(C2=CC(=O)C[C@H](c3ccc(OC)cc3)C2)c1	i	i	4.9%	14.1µM*	-0.2%	-19.7
COc1ccc(C(=O)N2CCN(c3cccc(Cl)c3)CC2)cc1	/	i	5.6%	?	-26.7%	-2.3
Cc1ccccc1-c1nc(NCC2CC2)nc2ccsc12	i	i	-23.7%	?	-0.2%	-2.3
O=C(Nc1cc(C(=O)Nc2ccc(S(=O)(=O)O)cc2S(=O)(=O)O)cc(C(=O)Nc2ccc(S(=O)(=O)O)cc2S(=O)(=O)O)c1)Nc1cc(C(=O)Nc2ccc(S(=O)(=O)O)cc2S(=O)(=O)O)cc(C(=O)Nc2ccc(S(=O)(=O)O)cc2S(=O)(=O)O)c1	/	/	0.6%	/	/	-37.6*
Cc1cccc(Nc2nc(N)c([N+](=O)[O-])c(N3CCC(C)CC3)n2)c1	i	i	4.8%	25.1µM*	-35.5%	-7.6
COCc1cc(C)nc2sc(C(=O)N3CCN(c4ccccc4)CC3)c(N)c12	i	i	1.5%	20µM*	-79.7%	-7.6
Cc1ccc(-c2nonc2NC(=O)c2ccco2)cc1C	i	i	/	20µM*	-1.8%	-0.8
C=CCOc1ccc(/C=C/C(C)=N\O)cc1	i	i	/	10µM*	-4.3%	0.0
COC(=O)[C@]12C[C@H](CC(=O)NCc3cccc4ccccc34)C(=O)N(CCc3ccc(OC)c(OC)c3)C1=C[C@H](C(C)C)O[C@@H]2C1CC1	12.6µM*	/	/	/	/	/
O=C(COc1ncnc2c(Cl)cc(Cl)cc12)Nc1ccc(F)cc1	/	/	/	/	/	-5.1
SMILES	FUS suppressor	Abeta rescue	aSyn yeast inh	TDP-43 yeast inh	PTHR1 agonist	LDHA block
O=S(=O)(NCCc1csc(-c2ccc(F)cc2)n1)c1ccc(F)cc1F	i	?	/	2.82µM*	-91.9%	1.3
CCCn1c(N)c(C(=O)CSc2ccc3ccccc3n2)c(=O)[nH]c1=O	/	/	/	/	/	-13.2
Cc1ccc(-c2csc(C(O)c3ccccc3)n2)cc1C (stereo not given)	i	i	?	25.1µM*	-5.5%	-0.7
COc1cc(/C=C/C(=O)OCC(=O)NCCC2=CCCCC2)ccc1O	i	i	-2.5%	-0.2%	-1.6%	1.8
CCN(CCC(F)(F)F)C(=O)c1ccc2ccccc2n1	/	/	/	/	/	-0.9
NC(=S)NN=Cc1nccc2c(C(F)(F)C(F)(F)C(F)(F)F)cccc12	i	i	7.08µM*	?	-85.0%	0.3
COc1ccc(-c2cn3c(C)c(C(=O)N4CCN(c5ccc(F)cc5)CC4)sc3n2)cc1	i	i	1.5%	1.7%	-4.4%	-8.2
CCOC(=O)c1ccc(N=c2scc(C)n2CC)cc1	i	i	7.3%	-7.2%[0.397 µM]	-38.1%	-0.2
O=c1[nH]c(=O)c2nc(-c3ccc(Cl)cc3)cnc2[nH]1	i	i	-3.0%	7.5%	14.1µM*	-9.9
CSc1nc(N)n2nc(C)cc2n1	i	i	-9.3%	9.4%	-20.6%	1.3
COc1cccc(N2CCN(C(=O)c3ccc(-c4ccccc4)cc3)CC2)c1	?	i	11.1%	12.6µM*	-10.2%	-12.5
Cc1nc(NCc2ccco2)c2c3c(sc2n1)CCC3	?	i	7.1%	?	-19.6%	0.9
COc1ccccc1N1CCN(C(=O)c2cc3c(=O)n4ccccc4nc3s2)CC1	i	i	8.0%	20µM*	-27.4%	1.8
Cc1ccc(CS(=O)Cc2ccc(F)cc2)cc1 (stereo not given)	/	/	/	/	/	10.0
COc1ccc(-c2coc3c(C(=O)Nc4ccc(OC)nc4)cccc23)c(C)c1	i	i	-17.1%	35.5µM*	-38.1%	-6.8
CCC(CC)NC(=O)COC(=O)/C=C/c1cccc2cccnc12	/	/	/	/	/	8.7
Cc1ccc(C(C)C)c(OCC(=O)Nc2cccc(-c3nc4ncccc4o3)c2)c1	i	i	/	22.4µM*	-16.3%	0.9
COc1ccccc1N1CCN(C(=O)c2ccc(-c3ccccc3)cc2)CC1	i	i	9.3%	17.8µM*	-47.3%	-1.0
Cc1ccc2c(c1)N(C(=O)NCc1ccccc1)CCO2	i	i	/	17.8µM*	i	0.7
S=C(Nc1ccccc1)N1CCOCC1	i	i	0.1%	-14.3%	i	-5.6
